# Rows were chosen to be rich in hits. Some 4% of all compounds tested hit in one or more screens of this group.
# CCHF vOTU inh – blocks the CCHF virus ovarian tumor domain protease; CCHFV vOTU protease, Pep-AMC fluorescence; inhibition, % at 11.5 µM; 370,000 compounds, 0.55% hits; AID 651958; further: 0% = vehicle wells with enzyme and 100% = no enzyme wells
# Mtb FBA inh – Mtb fructose-bisphosphate aldolase inhibition. 360,000 compounds, 2.3% hits. P9WQA3. purified M. tuberculosis FBA, fluorescence read-out. inhibition, % at 1 µM; in the data active means inhibition above about 27%;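 further: 0% = vehicle and 100% = reference inhibitor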
# Target sequence (P9WQA3 whole entry, looked up): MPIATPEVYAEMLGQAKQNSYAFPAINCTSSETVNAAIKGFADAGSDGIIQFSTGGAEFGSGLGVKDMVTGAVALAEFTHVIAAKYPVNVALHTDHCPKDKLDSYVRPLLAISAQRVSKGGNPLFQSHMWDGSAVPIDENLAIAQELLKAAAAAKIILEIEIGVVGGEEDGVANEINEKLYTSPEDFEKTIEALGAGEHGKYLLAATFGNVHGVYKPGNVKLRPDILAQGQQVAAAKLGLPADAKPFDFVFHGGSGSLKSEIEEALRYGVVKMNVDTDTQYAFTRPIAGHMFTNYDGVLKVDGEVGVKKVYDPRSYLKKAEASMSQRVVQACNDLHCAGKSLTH
# Mtb bLac sens – beta-lactam sensitization of Mtb H37Rv; inhibition, % at 25 µM; M. tuberculosis H37Rv growth with meropenem, percent inhibition; 330,000 compounds, 0.27% hits; call rule not given here;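 further: growth measured after seven days incubation then overnight dye step; 0% = bacteria only wells and 100% = bacteria with antibiotic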
# MazEF act – increases E. coli MazEF RNase cleavage of RNA | 350,000 compounds, 0.32% hits | activation, % at 20 µM | FAM/BHQ RNA-DNA oligo cleavage fluorescence, 5 h; in the data active means activation above about 50%
# Target sequence (P0AE70 whole entry, looked up): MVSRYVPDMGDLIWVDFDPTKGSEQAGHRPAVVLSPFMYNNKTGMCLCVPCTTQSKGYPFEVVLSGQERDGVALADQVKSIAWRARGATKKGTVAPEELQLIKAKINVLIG
# GDH-TPI inh – GDH-TPI coupled enzyme inhibition counter-screen; inhibition, % at 4.8 µM; 360,000 compounds, 1.2% hits; GDH-TPI coupled enzyme counterscreen, NADH absorbance;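 further: 0% = DMSO wells and 100% = wells lacking the enzyme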
# An asterisk follows results filed as active; nt = not tested or not shown; + = active, no number; ! = not active in a repeat. Unless noted, no stated cut-off is given here; in the data, active means inhibition above about 30%; inactive means the rest.
SMILES,CCHF vOTU inh,Mtb FBA inh,Mtb bLac sens,MazEF act,GDH-TPI inh
COc1ccc(C(C(=O)N(C)C2CCCC2)N(Cc2ccc(F)cc2)C(=O)c2csc(N3CCOCC3)n2)cc1OC (centres undefined),-1,nt,nt,nt,nt
OC[C@H]1O[C@@H](Oc2ccc(O)cc2)[C@H](O)[C@@H](O)[C@@H]1O,-3,-1,nt,-6,-6
COC(=O)[C@]12C[C@H](CC(=O)NCc3ccccc3)C(=O)N(Cc3ccc4c(c3)OCO4)C1=C[C@H](C(C)(C)C)O[C@@H]2C,26,nt,nt,nt,nt
O=C(c1ccc(N2CCN(C(=O)c3cccc(F)c3)CC2)cc1)c1cccc(F)c1,5,-1,95,0,31*
COc1ccc2oc(-c3ccccc3)c(C(=O)O)c2c1,-79,+,4,1,9
COc1ccc(CN2CN3CCc4ccccc4C3CS2(=O)=O)cc1 (centres undefined),-8,nt,nt,nt,nt
Cn1cc(C2NC(=O)c3ccccc3N2)c2ccccc21 (centres undefined),12,13,nt,2,8
COC(=O)C1CN(C2CCCC2)CCS(=O)(=O)N1Cc1ccc(Cl)cc1 (centres undefined),6,nt,nt,nt,nt
CCOC(=O)[C@@]12CCC3=C1N(CCC3)C(=O)[C@H](CC(=O)N1CCOCC1)C2,-1,nt,nt,nt,nt
COc1ccc(CN2CN3Cc4ccc(C)cc4C3CS2(=O)=O)cc1 (centres undefined),-2,nt,nt,nt,nt
CCCCn1c(O)c(N=Nc2ccccc2O)c2ccccc21,8,-4,91,101*,1
C=CCN1C(=O)[C@@H](CC(=O)NCC2CCCCC2)[C@]2(C(=O)OCC)CCCCC/C=C/12,15,nt,nt,nt,nt
COc1ccc(-c2cc(-c3ccccc3)nc(Cl)n2)cc1OC,-11,12,92,-9,33*
CC1CCc2c(sc(NC(=O)c3ccccc3C(=O)O)c2C#N)C1 (centres undefined),7,0,-4,2,4
C#CCCCN([C@H](C(=O)OC)C(C)C)S(=O)(=O)c1ccc(F)cc1Br,6,nt,nt,nt,nt
CCCCNS(=O)(=O)CC1NCc2ccc(C)cc21 (centres undefined),3,nt,nt,nt,nt
CC(=O)c1ccc(N2CCN(C(=O)C(=O)c3c(C)[nH]c4ccccc34)CC2)cc1,9,-4,33,5,34*
Nn1c(SCC(=O)N2CCOCC2)nnc1-c1cc(-c2ccc(Cl)cc2)n[nH]1,1,nt,nt,nt,nt
CCOC(=O)N1CCN(C(=O)C[C@H]2C[C@@]3(C(=O)OC)C(=C[C@H](C(C)C)O[C@@H]3C3CC3)N(Cc3ccc(Cl)cc3Cl)C2=O)CC1,18,nt,nt,nt,nt
O=C(Nc1nnc(S(=O)(=O)N2CCCC2)s1)c1cccc([N+](=O)[O-])c1,nt,3,16,6,39*
COc1ccc(/C=C/c2nc3sc4c(c3c(=O)o2)CCC4)cc1,3,-1,98,+,-9
CC1CCC2(CC1)CCN(CCCOC(=O)Nc1cccc(F)c1)C2=O (centres undefined),8,nt,nt,nt,nt
COc1ccc(C(=O)Nc2nnc(S(=O)(=O)N3CCCCCC3)s2)cc1OC,0,4,7,-7,47*
O=C(CNc1nnnn1-c1ccccc1)N1CCCC1,-6,nt,nt,nt,nt
COc1ccc(-c2cn3cc(C)ccc3n2)cc1OC,-51,161*,-4,6,16
SMILES,CCHF vOTU inh,Mtb FBA inh,Mtb bLac sens,MazEF act,GDH-TPI inh
O=C(c1cc(Cl)nc2ccccc12)N1CCCCC1,0,3,7,-4,1
CC[n+]1c(/C=C2\Sc3ccccc3N2C)ccc2cccc(C)c21,21,-19,nt,106*,-9
Cc1cc(=O)oc(C)c1C(=O)NCc1ccco1,7,2,-10,-1,8
Nc1ccc(Cc2ccccn2)cc1,2,0,94,-1,5
COC(=O)C1=C(C)N(Cc2ccco2)C(=O)/C1=C\c1ccc(N(C)C)cc1,-16,3,5,+,2
C=C(C)Cn1c2ccc(NC(=O)NCCc3ccccc3)cc2c(=O)n1C,-205,170*,nt,nt,-4
COC(=O)/C=C/c1ccc2c(c1)OCO2,3,7,4,4,9
C=CCOc1ccc(C2OC34CCCCC3C(C#N)(C#N)C2(C#N)C(=N)O4)cc1 (centres undefined),nt,58*,-4,10,4
COc1ccc(CCNC(=O)Nc2ccc3c(c2)c(=O)n(C)n3Cc2ccc(F)cc2)cc1OC,-115,118*,nt,nt,10
COCc1nnc(NC(=O)c2ccc(S(=O)(=O)N3CCCc4ccccc43)cc2)o1,2,-1,6,5,5
COc1cccc(CC(=O)O[C@@H]2CCC[C@@]3(C(=O)N(Cc4ccccc4)c4ccccc43)[C@H]2NC(=O)CCc2ccccc2)c1,2,nt,nt,nt,nt
CCN(CC(=O)Nc1ccc(NC(C)=O)cc1)C(=O)CCCc1nc2ccccc2s1,3,5,1,4,-1
COc1c(O)ccc(/C=N/NC(=O)c2ccc3c(c2)OCCO3)c1[N+](=O)[O-],23,-2,-4,8,62*
COc1ccc2c(COC(=O)CCS(=O)(=O)c3ccccc3)cc(=O)oc2c1,nt,134*,-12,nt,-1
O=C(NCc1cccnc1)/C(=C/c1ccc(Cl)cc1)NC(=O)c1ccccc1,-12,-5,-19,0,-9
O=S(=O)(c1ccc2ncn(O)c2c1)N1CCOCC1,0,0,-4,-18,-1
COc1cc(/C(O)=C(\C#N)c2nc3ccccc3[nH]2)cc(OC)c1OC,-2,12,87,5,38*
Cn1c(=O)c2c(nc(N/N=C/c3ccncc3)n2Cc2ccccc2)n(C)c1=O,7,-1,-9,7,59*
COc1cc(/C=N/NC(=S)NCc2ccccc2)ccc1OCC#N,3,3,-6,2,22
CNc1cncc(-c2ccc(O)cc2)n1,-173,131*,nt,nt,23
Cc1ccccc1OCC(=O)OCC(=O)NCC1CCCO1 (centres undefined),-5,-3,-7,1,-6
Cc1c(C)c2c(OCC(=O)N3CCC(C(=O)O)CC3)cc3c(c2oc1=O)CCC(C)(C)O3,nt,+,7,-5,36*
CNc1nc(N)c([N+](=O)[O-])c(NCc2ccccc2)n1,13,-2,-1,11,42*
CCN(CC)c1ccc(/C=N/NC(=O)CCC(=O)NCc2ccccc2)c(O)c1,8,5,7,6,40*
OCCN1CCCC12CCC(c1ccccc1)CC2 (centres undefined),-1,nt,nt,nt,nt
SMILES,CCHF vOTU inh,Mtb FBA inh,Mtb bLac sens,MazEF act,GDH-TPI inh
N=c1c(C(=O)NC2CCCC2)cc2c(=O)n3ccccc3nc2n1CCCN1CCOCC1,-99,158*,-7,15,10
CCC(c1nnnn1C1CCCC1)N1CCC(C(N)=O)CC1 (centres undefined),-1,1,1,-13,-1
CC[C@H](CCCc1ccc(OC)cc1)CCC(=O)N(c1ccccc1)c1ccccc1,10,nt,nt,nt,nt
Nc1ccc(-c2nc3ccc(N)cc3[nH]2)cc1,-342,+,9,7,18
Cc1ccc(S(=O)(=O)NC(=O)Nc2ccc(N(C)C)cc2)cc1,50*,1,-9,9,0
COC(=O)N/N=C/c1ccc(-c2cccc(Cl)c2)o1,13,-6,-3,0,31*

# Screening data: PubChem, several laboratories
